Experimental data taken from the supplement of paper PMC6522484.
Values joined by “and” are separate entries in the source; they are usually repeats but may differ in a detail not shown here. Equal entries are not always repeated. ± gives the standard deviation of the averaged measurements.

Assays:
DLD1 [1] = experiment: cell viability (CellTiter-Glo) relative to plate median (fraction of plate median); higher = more viable cells; conditions: 5 µM; treatment time 24 h; reporter: 7TFP
How it was run: (§1)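 Library compounds were added at a final concentration of 5 µM for 24 h to colorectal cancer cells stably transduced with a lentiviral TCF/Wnt firefly luciferase reporter. Reported values are firefly luciferase or CellTiterGlo luminescence, normalised per well to the plate median. Each value averages two independent replicates.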

HCT116 = experiment: as above; conditions: 5 µM; treatment time 24 h; reporter: TCF4/Wnt
How it was run: as §1

SW480 [2] = experiment: as above; conditions: 5 µM; treatment time 24 h; reporter: 7TFP
How it was run: as §1

DLD1 [3] = experiment: TCF/Wnt firefly luciferase reporter signal relative to plate median (fraction of plate median); higher = higher Wnt reporter signal; conditions: 5 µM; treatment time 24 h; reporter: 7TFP
How it was run: as §1

SW480 [4] = experiment: as above; conditions: 5 µM; treatment time 24 h; reporter: 7TFP
How it was run: as §1

SMILES	cell viability (DLD1 [1])	cell viability (HCT116)	cell viability (SW480 [2])	TCF/Wnt firefly luciferase reporter signal (DLD1 [3])	TCF/Wnt firefly luciferase reporter signal (SW480 [4])
COc1cc(/C=C/C(=O)N2CCC=CC2=O)cc(OC)c1OC	0.939 ± 0.037	0.717 ± 0.099	1.11 ± 0.042	0.704 ± 0.14	0.773 ± 0.095
CCCCC(=O)O[C@H]1CC[C@H]2[C@@H]3CCc4cc(O)ccc4[C@H]3CC[C@]12C	1.07 ± 0.042	1.01 ± 0.052	1 ± 0.036	0.956 ± 0.25	1.04 ± 0.11
CN(C)CCOC(C)(c1ccccc1)c1ccccn1 (stereo not given)	1.1 ± 0.2	0.947 ± 0.1	1.04 ± 0.042	0.999 ± 0.016	1.04 ± 0.014
CC[C@]12CCCN3CCc4c(n(c5ccccc45)[C@@](O)(C(=O)OC)C1)[C@@H]32	1.02 ± 0.047	0.953 ± 0.096	1.03 ± 0.014	0.981 ± 0.11	0.971
N[C@@H](C=O)[C@@H](O[C@@H]1O[C@H](C(=O)O)[C@@H](O)[C@H](O)[C@H]1O)[C@@H](O)[C@H](O)CO	1.02	1.14 ± 0.22	1 ± 0.054	0.939 ± 0.029	1 ± 0.078
COC[C@H]1O[C@@H](OC2OC[C@@H]3O[C@]4(O[C@H]3[C@H]2OC(=O)C(C)C)O[C@H](C)[C@@](O)(C(C)=O)[C@@H]2OCO[C@H]24)[C@@H](OC)[C@@H](O)[C@@H]1O[C@@H]1O[C@H](C)[C@H](OC)[C@H](O[C@H]2C[C@@]3(C)OC4(C[C@@H](O)[C@H](O[C@H]5C[C@@H](O)[C@H](OC(=O)c6c(C)c(Cl)c(O)c(Cl)c6OC)[C@@H](C)O5)[C@@H](C)O4)O[C@@H]3[C@@H](C)O2)[C@H]1O (stereo not given in full) [Avilamycin A]	0.977 ± 0.033	1.02 ± 0.042	0.991 ± 0.042	1.03 ± 0.028	1.03 ± 0.078
CC(C)CCC[C@@H](C)[C@H]1CC[C@H]2[C@@H]3CC=C4CC(=O)CC[C@]4(C)[C@H]3CC[C@]12C	1 ± 0.026	1.015 ± 0.0071	1.03 ± 0.048	0.979 ± 0.13	0.974 ± 0.19
Nc1ccc(S(=O)(=O)Nc2cnc3ccccc3n2)cc1	0.996 ± 0.02	1.07 ± 0.028	1 ± 0.08	1.11 ± 0.085	1.045 ± 0.0071
COc1ccc2cc(CCC(C)=O)ccc2c1	0.968 ± 0.074	0.905 ± 0.09	0.925 ± 0.0085	1.24 ± 0.27	1.25 ± 0.035
CN(C)CCCN1c2ccccc2Sc2ccccc21	0.908 ± 0.056	0.908 ± 0.032	0.96 ± 0.071	0.92 ± 0.021	0.895 ± 0.069
CCOC(=O)N1CCC(=C2c3ccc(Cl)cc3CCc3cccnc32)CC1	0.987 ± 0.047	0.896 ± 0.064	0.962 ± 0.068	1.08 ± 0.19	0.94 ± 0.032
CC(C)=CCC1=C(O)C(=O)c2ccccc2C1=O	1.055 ± 0.0071	1.07 ± 0.064	1.02 ± 0.028	1.15 ± 0.092	1.04 ± 0.064
CCCCCC1C(=O)CCC1CC(=O)O (stereo not given)	1.02 ± 0.25	1.2 ± 0.18	1.105 ± 0.0071	1.06 ± 0.099	1.04 ± 0.058
CC1=CC2C(C(C)C)CCC(C)(O)C2CC1 (stereo not given)	0.97 ± 0.036	0.929 ± 0.011	0.969 ± 0.013	1.02 ± 0.11	0.957 ± 0.025
CCCCOc1cc(CC2CNC(=O)N2)ccc1OC (stereo not given)	0.999 ± 0.016	0.921 ± 0.081	0.912 ± 0.011	1.015 ± 0.0071	1.04 ± 0.19
O=c1cc(-c2ccc(O)cc2)oc2cc(O)ccc12	1.06 ± 0.13	0.987 ± 0.1	0.987 ± 0.033	0.92 ± 0.11	1.04 ± 0.028
CO[C@@H]1[C@H](O)[C@@H](C)O[C@@H](OC[C@H]2[C@@H]3O[C@H]3/C=C/C(=O)[C@@](C)(O)C[C@H](C)[C@H](O[C@@H]3O[C@H](C)C[C@H](OC)[C@H]3O)[C@@H](C)/C=C/C(=O)O[C@@H]2C)[C@@H]1OC [Chalcomycin]	1.04 ± 0.083	1.1 ± 0.071	1.01 ± 0.048	0.869 ± 0.094	0.965 ± 0.034
NS(=O)(=O)c1cc2c(cc1C(F)(F)F)NCNS2(=O)=O	1.02 ± 0.17	1.09 ± 0.021	1.04 ± 0.057	1.12 ± 0.064	1.15 ± 0.092
CNS(=O)(=O)Cc1ccc2[nH]cc(CCN(C)C)c2c1	1.08 ± 0.099	1.07 ± 0.05	0.9885 ± 0.0078	1.07 ± 0.099	1.07 ± 0.028
COc1ccc2c(C)cc(=O)oc2c1	0.974 ± 0.027	0.962 ± 0.022	0.939 ± 0.0071	0.803 ± 0.14	0.869 ± 0.099
Nc1ccc(S(=O)(=O)Nc2ccccn2)cc1	0.971 ± 0.11	0.949 ± 0.067	0.981 ± 0.055	1.12 ± 0.028	0.915 ± 0.076
N[C@H]1Cc2ccc(cc2)C(=O)[C@@H]2C[C@@H](O)CN2C1=O [cyclo(4-hydroxyprolyl-phenylalanyl)]	0.951 ± 0.023	0.907 ± 0.16	0.956 ± 0.016	0.915 ± 0.18	1.03 ± 0.028
O=C1c2ccccc2C(=O)c2c1ccc(O)c2O	1.01 ± 0.074	1.05 ± 0.13	0.983 ± 0.053	1.09 ± 0.11	1.1 ± 0.13
CCc1nc(N)nc(N)c1-c1ccc(Cl)cc1	0.972 ± 0.082	0.999 ± 0.03	1.02 ± 0.021	1.1 ± 0.23	1.1 ± 0.042
CC(=O)O[C@H]1C[C@@H](OC(C)=O)C(C)(C)[C@@H]2C[C@@H](OC(C)=O)[C@]3(C)[C@H](CC[C@@]4(C)[C@H](c5ccoc5)OC(=O)[C@H]5O[C@@]534)[C@@]12C	1.11 ± 0.14	1.18 ± 0.028	1.15 ± 0.042	1.07 ± 0.12	1.04 ± 0.021
Cc1nc(C)c(Cl)c(O)c1Cl	1.1 ± 0.099	1.03 ± 0.11	1.004 ± 0.0085	0.99 ± 0.029	0.917 ± 0.059
CCN(CC)CCNc1ccc(CO)c2sc3ccccc3c(=O)c12	1.1 ± 0.028	1.02 ± 0.014	0.995 ± 0.0057	1.16 ± 0.18	0.988 ± 0.1

SMILES	cell viability (DLD1 [1])	cell viability (HCT116)	cell viability (SW480 [2])	TCF/Wnt firefly luciferase reporter signal (DLD1 [3])	TCF/Wnt firefly luciferase reporter signal (SW480 [4])
Cc1ncc(C[n+]2csc(CCO)c2C)c(N)n1	0.981 ± 0.041	0.978 ± 0.088	1.005 ± 0.0071	0.926 ± 0.011	0.946 ± 0.02
CC(=O)NS(=O)(=O)c1ccc(NC(=O)c2ccccc2C(=O)O)cc1	0.946 ± 0.047	0.905 ± 0.13	0.93 ± 0.035	1.04 ± 0.057	1.1 ± 0.042
CC(=O)Oc1ccc2c(c1OC(C)=O)OCC1(O)Cc3c(cc(OC(C)=O)c(OC(C)=O)c3OC(C)=O)C21 (stereo not given)	0.96 ± 0.017	1.02 ± 0.074	0.959 ± 0.059	0.939 ± 0.05	0.9105 ± 0.0064
CC1CC(OC(=O)C(O)c2ccccc2)CC(C)(C)N1C (stereo not given)	1 ± 0.011	1.05 ± 0.021	1.02	1.05 ± 0.028	1.18 ± 0.057
O=c1cc(-c2ccccc2)oc2cccc(O)c12	0.972 ± 0.068	1.04 ± 0.073	1.04 ± 0.058	0.98 ± 0.0085	1.03
CC(C)[C@H](NC(=O)[C@H](Cc1ccc(O)cc1)NC(=O)[C@@H](NC(=O)C(F)(F)F)C(C)C)C(=O)O	0.957 ± 0.028	0.94 ± 0.021	0.969 ± 0.025	0.842 ± 0.12	0.845 ± 0.035
O=C(c1ccc(OCCN2CCCCC2)cc1)c1c(-c2ccc(O)cc2)sc2cc(O)ccc12	0.933	1.01 ± 0.1	0.938 ± 0.066	0.879 ± 0.0042	0.926 ± 0.078
C[C@]1(O)CC(=O)c2c(ccc3c2C(=O)c2cccc(O)c2C3=O)C1 [Tetrangomycin; Benzanthramycin; LL-AE-705-Y]	0.822 ± 0.019	0.978 ± 0.14	1 ± 0.067	0.853 ± 0.065	1.01 ± 0.045
OCC(O)C(O)C(O)CO (stereo not given)	0.921 and 1.07	0.918 and 1.01	0.905 and 0.944	1.02 and 1.01	1.06 and 1.04
CC1=C2C(O)C(=O)OC3CC4C(C)(C)C(=O)C=C[C@]4(C)C(CC1)[C@]23C (stereo not given in full)	0.931 ± 0.015	0.97 ± 0.13	1.015 ± 0.0071	1.01 ± 0.14	1.14 ± 0.05
CC(=O)c1c(O)cc(O)cc1O	1.02 ± 0.035	1.03 ± 0.035	1.04 ± 0.068	1.08 ± 0.042	0.938 ± 0.033
Cc1cc(-c2ncc(CC(=O)Nc3ccc(-c4cnccn4)cn3)cc2C)ccn1	0.974 ± 0.052	0.975 ± 0.032	0.914 ± 0.0028	0.921 ± 0.042	0.847 ± 0.21
C=C(CC)C(=O)c1ccc(OCC(=O)O)c(Cl)c1Cl	1.01 ± 0.046	1.01 ± 0.046	1.03 ± 0.05	1.11 ± 0.11	1.095 ± 0.0071
CCOc1ccc(NC(C)=O)cc1	0.956 ± 0.12	1.065 ± 0.0071	1 ± 0.021	1.01 ± 0.08	1.06 ± 0.05
NCCCCCC(=O)O	0.888 ± 0.054	1.02 ± 0.014	0.972 ± 0.083	1 ± 0.11	1.01 ± 0.081
COC(=O)[C@H]1[C@H]2C[C@@H]3c4[nH]c5cc(OC)ccc5c4CCN3C[C@H]2C[C@@H](OC(=O)c2cc(OC)c(OC)c(OC)c2)[C@@H]1OC	0.932 ± 0.065	1.02 ± 0.07	0.972 ± 0.054	0.974 ± 0.093	1.01 ± 0.018
CC[C@H](/C=C/[C@@H](C)[C@H]1CC[C@H]2[C@@H]3CCC4=CC(=O)CC[C@]4(C)[C@H]3CC[C@]12C)C(C)C	0.999 ± 0.087	0.976 ± 0.18	1.02 ± 0.041	1.05	1.06 ± 0.028
Nc1ccc(S(=O)(=O)O)cc1.Nc1ccc(S(=O)(=O)O)cc1.[Zn]	1.08 ± 0.18	1.01 ± 0.049	1.105 ± 0.0071	1.03 ± 0.12	1.015 ± 0.0071
C[C@@H]1O[C@@H](O[C@H]2[C@H](O[C@H]3CC[C@@]4(C)[C@@H](CC[C@]5(C)[C@@H]4CC=C4[C@@H]6CC(C)(C)CC[C@]6(C(=O)O)CC[C@]45C)[C@]3(C)CO)OC[C@H](O)[C@@H]2O)[C@H](O)[C@H](O)[C@H]1O	1.04 ± 0.062	1.05 ± 0.1	1.03 ± 0.098	1.04 ± 0.014	1.06 ± 0.064
CCN1CCN(C(=O)N[C@@H](C(=O)N[C@@H]2C(=O)N3C(C(=O)O)=C(CSc4nnnn4C)CS[C@H]23)c2ccc(O)cc2)C(=O)C1=O	0.973 ± 0.053	1.06 ± 0.035	0.951 ± 0.023	0.886 ± 0.042	1.01 ± 0.098
CC(C)=CCOc1cc2oc(=O)ccc2cc1O	1.08 ± 0.014	1.19 ± 0.11	1.04 ± 0.028	1.005 ± 0.0071	1.07 ± 0.064
COc1ccc(-c2coc3cc(O)ccc3c2=O)c(OC)c1	0.989 ± 0.016	1.01 ± 0.067	1.04 ± 0.05	1.035 ± 0.0071	1.01 ± 0.064
N[C@@H](Cc1c[nH]c2ccccc12)C(=O)O	1.07 ± 0.078	1.07 ± 0.014	1.03 ± 0.014	1.21 ± 0.028	1.1 ± 0.05
N[C@@H](Cc1cc(I)c(Oc2ccc(O)c(I)c2)c(I)c1)C(=O)O	0.988 ± 0.015	0.926 ± 0.012	0.969 ± 0.036	1.01 ± 0.17	0.978 ± 0.0099
OC(CCN1CCCCC1)(c1ccccc1)c1ccccc1	0.982 ± 0.068	0.916 ± 0.051	1.02 ± 0.014	0.834 ± 0.2	0.878 ± 0.019
Nc1c(Br)cc(Br)cc1CN[C@H]1CC[C@H](O)CC1	0.914 ± 0.066	1.09 ± 0.11	0.946 ± 0.029	0.944 ± 0.19	0.887 ± 0.016
